Tg IFNy HTS: blocks Toxoplasma gondii growth in the presence of IFN-gamma; Toxoplasma gondii growth in IFN-gamma-treated host cells; active compounds read low; activity change, negative = inhibition, % (no concentration beside the values); actives 3.8% (n = 69,000); in the data active = activity change below about -70%, passing the limit was not always enough;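 also: host cells are HeLa cells infected with Toxoplasma gondii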
Numbers stand for hits; 0 = inactive; ! = a repeat was not active. The sample as a whole holds a higher share of hits than the screen did.

SMILES	Tg IFNy HTS
Cc1cc(C)c2c(=O)n(Cc3nc(-c4ccccc4Cl)oc3C)c(=O)n(Cc3ccco3)c2n1	0
c1nc2c([nH]1)CCNC2c1cnc(N2CCOCC2)nc1 (stereo unspecified)	0
O=C(CN1CCN(c2ncccn2)CC1)N1N=CCC1c1ccccc1 (stereo unspecified)	0
CC1(C)CN(c2ccnc(C(=O)NCc3ccc4c(c3)OCO4)c2)CCO1	0
CCC(=O)O[C@]1(C(=O)CO)CC[C@H]2[C@@H]3CCC4=CC(=O)CC[C@]4(C)[C@H]3CC[C@@]21C	0
Cc1ccc(S(=O)(=O)N2CCCC3(CCCCC3)C2)cc1	-98.3
O=C(CC1N=C2c3ccccc3N=C(SCc3ccccc3F)N2C1=O)NCc1ccccc1 (stereo unspecified)	0
CN(Cc1cc2n(n1)CCCNC2)Cc1cccc2cccnc12	0
COC(=O)c1sc(-c2cccs2)cc1NC(=O)CSCC(=O)O	0
CCN1C(=O)CCc2cc(NS(=O)(=O)c3ccc(Cl)c(Cl)c3)ccc21	-100.4
Cc1ccc2c(C(=O)NCc3c(C)n[nH]c3C)cc(C)nc2c1	0
Cn1cnc2c1C(C(=O)O)CN(C(=O)c1ccsc1)C2 (stereo unspecified)	0
Cc1oc(-c2ccc(C(F)(F)F)cc2)nc1CN1CCC(c2nc3ccccc3[nH]2)CC1	0
O=C(O)c1ccc2c(c1)nc(Nc1cccc(Cl)c1)c1ccncc12	-73
COc1ccc2c(c1)NC1(CCN(C(=O)Cc3cccs3)CC1)c1cccn1-2	0
Cc1oc(-c2cccc(Cl)c2)nc1CSc1nc2c(c(=O)[nH]1)CN(Cc1ccc(F)cc1)CC2	0
O=Cc1ccc(N2CCCCC2)cc1	0
O=C(c1ccn[nH]1)N1CCC2(CC(=O)N(c3ccccc3)C2)C1 (stereo unspecified)	0
Cc1nc(C(C)NC(=O)CSc2ncnc3sc(C)cc23)n[nH]1 (stereo unspecified)	0
CCNC(=O)Cc1ccc(-c2ccc3c(c2)OCCO3)cc1	-74
O=C(CSc1nc2ccccc2o1)c1ccc2c(c1)OCCO2	0
C[C@@H]1CN(Cc2ccccc2F)CCN1Cc1cccc(C#Cc2ccccc2)c1	0
Cc1ccc(N2CCC3(CC2)CN(Cc2cccnc2)CCO3)nn1	0
C[C@H](CO)N1C[C@H](C)[C@H](CN(C)CC2CC2)OCCCC[C@H](C)Oc2ccc(NC(=O)c3ccccc3)cc2C1=O	-83
CC(C)N1CCOC2(CCN(C(=O)c3ccsc3)CC2)c2ccccc21	0
SMILES	Tg IFNy HTS
CC(C)c1nnsc1CN1CCCC1c1ccc(F)cc1 (stereo unspecified)	0
COc1ccccc1Nc1nnns1	0
O=C(NCc1ccc(F)cc1F)c1cc(-c2cnc(-c3cccnc3)nc2)cn1CC1CC1	0
O=C(c1cc2cccnc2n(Cc2ccc(F)cc2)c1=O)N1CCCCCC1	0
CO[C@H]1CN(C)C(=O)c2cc(NS(=O)(=O)c3cccc(Cl)c3)ccc2OC[C@H](C)NC[C@H]1C	-86
C#C[C@]1(O)CC[C@@H]2C3[C@H](C)CC4=C(CCC(=O)C4)[C@H]3CC[C@@]21C (stereo partly specified)	0
Cc1cc2oc(C(=O)NCCNC(=O)c3ccccn3)cc(=O)c2cc1C	0
Cn1c(SCC(=O)c2ccc3c(c2)OCCO3)nnc1-c1ccc2ccccc2c1	-95.3
O=C(Cc1ccccc1)N1CCC2(CC1)Nc1ccc(Cl)cc1-n1cccc12	0
CC(C)Oc1cccc(-c2nc3c(c(=O)[nH]c(=O)n3C)n2C)c1	0
Cc1oc(C2CCN(C(=O)Nc3cccc(Cl)c3C)CC2)nc1C(=O)N(C)C	0
O=C(Cn1c(=O)cc(C(=O)N2CCc3ccccc3C2)c2ccccc21)Nc1ccc(F)c(Cl)c1	-72
CCO[C@H]1COC[C@@H]1NC(=O)C(=O)N(C)c1ccccc1	0
CN(C)S(=O)(=O)N1C[C@H]2C[C@H](C(=O)Nc3cccnc3)[C@@H](C1)O2	0
Cc1ccccc1-c1cccc(-c2nccn2CCO)c1	0
O=C(NCC1CC1)c1ccn(-c2ccc3ccc(-c4ccc(F)cc4)cn23)n1	0
CCc1ccc(S(=O)(=O)N2CCC3(CC2)Nc2cc(OC)ccc2-n2cccc23)cc1	0
COCCn1c(C)cc(CN2CC3CCCN3C[C@@H]2C)c1C (stereo partly specified)	0
O=C(Nc1ccncc1)C12CC3CC(CC(C3)C1)C2	0
COCCO[C@@H]1CCN(CC2CC2)[C@@H]1Cc1cccnc1	0
c1ccc(-c2nnc(-c3csc(-c4cccnc4)n3)o2)cc1	0
COc1ccc(CC(=O)N2CCC3(CC2)Nc2ccccc2-n2cccc23)cc1	0
Cc1ccc(CN(Cc2ccc3c(c2)OCO3)Cc2cnc(C)[nH]2)cc1	0
CC(=O)c1ccc2c(c1)N(CCCN1CCN(CCO)CC1)c1ccccc1S2	0
COc1cccc(CC2CC(c3ccccc3)=NO2)c1OCc1c(Cl)cccc1Cl (stereo unspecified)	-96
SMILES	Tg IFNy HTS
O=C(Nc1cccc2ccccc12)OC1CCS(=O)(=O)C1 (stereo unspecified)	0
O=C(Cn1nc(-c2ccccc2)nc1-c1ccccc1)Nc1ccccc1	0
COCc1nc(N[C@H]2CCCN(Cc3ccccc3)C2)c2cnn(C)c2n1	0
CN1CCO[C@H]2CN(c3cccc(F)c3)CC[C@@H]2C1	0
CC(C)(C)c1ccc(C(=O)/C=c2\[nH]c(=O)/c(=C\c3cccs3)s2)cc1	-102
COc1ccccc1CNc1nc(-c2nnc(-c3cccc(C)c3)o2)nc2ccccc12	-89.8
CCOc1ncccc1-c1nc(C)cc(NC)n1	0
CN(C)CCNC(=O)c1nc2c(o1)CN(C(=O)c1cccc(F)c1)C2	0
Cn1cc(-c2cc3n(n2)CCC(=O)N3CCCC(=O)NCc2ccccn2)c2ccccc21	0
Cc1cc(C)cc(N2CCN(Cc3ccc4ncccc4c3)CC2=O)c1	0
CC(Oc1ccccc1-c1ccc(-c2ccn[nH]2)cc1)C(N)=O (stereo unspecified)	0
NS(=O)(=O)c1ccc(NC(=O)CSc2ncn(-c3ccccc3)n2)cc1	0
Cc1nn(-c2ccccc2)nc1C(=O)Nc1ccc2c(c1)OCCO2	0
Cc1ccc(S(=O)(=O)N(C)C[C@H]2OCCCC[C@H](C)Oc3ccc(NC(=O)c4ccncc4)cc3C(=O)N([C@@H](C)CO)C[C@@H]2C)cc1	-97.8
OCCN1CCN(CC/C=C2/c3ccccc3Sc3ccc(C(F)(F)F)cc32)CC1	-77
COc1ccc2c(c1)NC1(CCN(C(=O)Nc3ccc(Br)c(C)c3)CC1)c1cccn1-2	0
COc1c2ccoc2cc2oc(=O)ccc12	-87!
CC1CCN(c2ncnc3c2cnn3CC(=O)Nc2ccccc2F)CC1	0
CC(=O)N1CCNC(=O)C12CCN(Cc1cnn(C)c1)CC2	0
CCCc1nc(CN(CC)C(=O)c2csnn2)no1	0
CCc1nccn1CCC(=O)N1CC[C@@]2(O)CCCC[C@H]2C1	0
CN1CCC2(CC1)N=C(c1ccccc1O)CC(c1ccccc1O)N2 (stereo unspecified)	0

Source: PubChem BioAssay (Broad Institute)
